According to PubChem BioAssay AID1159580 (chemical genetic matrix, 2015):
Out of some 5,500 compounds screened, about 2,000 (36%) were called active. Another 18% or so got no clear call; they are omitted. Rule as the data show it: active = normalized growth mostly below about 0.91 (no sharp cut-off); inconclusive = no clear call, values can overlap the other calls; inactive = mostly above about 0.92. This is one part of the list.

Assay: chemical genetic growth profiling, strain panel (AID 1159580);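 also: tested at 20 µM; growth read once vehicle control cultures reached saturation at 30 °C; 1 = growth at the plate median or of vehicle wells; lower values mean less growth of the strain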
Details: S. cerevisiae deletion strains, growth OD

Measured: normalized growth

O=c1[nH]c(=O)n([C@H]2C[C@H](O)[C@@H](CO)O2)cc1Br
inactive: locus YAL013W, strain DEP1, active compounds read low 1 | locus YAL040C, strain CLN3, active compounds read low 1.08 | locus YDR363W, strain ESC2, active compounds read low 1.01 | locus YER002W, strain NOP16, active compounds read low 1.01 | locus YNL175C, strain NOP13, active compounds read low 1 | locus YNL197C, strain WHI3, active compounds read low 1 | locus YNL224C, strain SQS1, active compounds read low 1 | locus YNL322C, strain KRE1, active compounds read low 1.02 | locus YOR083W, strain WHI5 (second series), active compounds read low 0.991
